Screening results as filed in PubChem.
Only some compounds are listed: those with a hit (about 10% of all), similar ones and a draw of the others.
HPGD block: qHTS Assay for Inhibitors of HPGD (15-Hydroxyprostaglandin Dehydrogenase); purified HPGD, NADH fluorescence kinetic, PGE2 substrate; Potency, µM, for inactives: at the highest dose activity change, negative = inhibition, actives largely listed as inhibitors; actives 4.3% (n = 150,000); AID 894, 2007; further: potency means the concentration at half of the fitted maximal effect
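20 nM HPGD preincubated 15 min at room temperature with compound in 50 mM Tris-HCl pH 8, 0.01% Tween 20. Started with 1 mM NAD+ and 30 uM prostaglandin E2; NADH fluorescence (360/450 nm) read 5 times over 30-s intervals, last minus first.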
IMPase inh: qHTS Assay for Identifying the Cell-Membrane Permeable IMPase Inhibitors; inhibition (IP1 accumulation), % at 46.1 µM; Inositol monophosphatase 1 (Rattus norvegicus), P97697; CHO-M1 cells, IP1 accumulation, HTRF TR-FRET ratio; AID 901, 2007; 120,000 tested, under 10 active; active means well fitted curve in the direction sought with a large enough effect in the signal ratio, not every such curve was filed as active; inconclusive means small, poorly fitted or top-dose-only effect, or a change in a side signal; inactive means no such curve, though single readings can be large or run the other way; the % refers to the signal ratio;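 further: cells stimulated with carbachol in lithium chloride buffer; plate controls were DMSO basal wells for no effect and reference inhibitor wells for full effect; higher means more IMPase inhibition seen as more IP1 and lower FRET ratio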
Target sequence (P97697 whole entry, looked up): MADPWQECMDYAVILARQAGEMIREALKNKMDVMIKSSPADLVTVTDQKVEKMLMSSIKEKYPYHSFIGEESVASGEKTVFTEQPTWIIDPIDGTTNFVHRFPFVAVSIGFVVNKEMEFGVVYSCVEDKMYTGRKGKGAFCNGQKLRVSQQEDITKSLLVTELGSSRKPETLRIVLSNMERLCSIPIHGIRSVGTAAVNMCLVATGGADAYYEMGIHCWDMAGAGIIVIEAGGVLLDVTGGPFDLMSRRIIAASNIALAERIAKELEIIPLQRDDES
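CHO-M1, 2000 cells/well, cultured 16–30 h; cpd up to 46 uM; carbachol (50 uM solution, stimulation buffer w/ 50 mM LiCl, pH 7.4), 30 min 37C; IP-One TR-FRET, 10 min RT; Ex 320/Em 665, 620; Hill-fit AC50.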
Luc counter: Counterscreen for Luciferase (Kinase-Glo TM) Inhibition. Luciferin 4-monooxygenase (Photuris pensylvanica), Q27757. Kinase-Glo luciferase, ATP luminescence, 8 min. Potency, µM (top dose mostly 38.3 µM), for the others: at the highest dose activity change, negative = inhibition, most hits filed as inhibitors. actives 0.28% (n = 200,000); active means well fitted inhibition curve with a large enough effect; inconclusive means small, poorly fitted or top-dose-only effect; further: potency means the concentration at half of the fitted maximal effect; nearly all actives have a fitted effect of over 60% in size
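Luminescence was the read-out, taken after 8-minute incubation at ambient temperature. Luciferase turned over luciferin with 10 uM ATP in imidazole pH 7.2 buffer containing KCl, MgCl2, Tween 20 and BSA.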
LMNA splice mod: qHTS Assay for Modulators of Lamin A Splicing | Potency, µM (titrated, usually from 46.1 µM), without a hit: at the highest dose ratio change, negative = inhibition, actives largely listed as inhibitors | HeLa LMNA splicing GFP/RFP minigene ratio, 48 h | actives 0.01% (n = 200,000); active means well fitted inhibition curve with a large enough effect in the signal ratio, with a control signal flat, not every such curve was filed as active; inconclusive means small, poorly fitted or top-dose-only effect, or effect the other way, or a change in a side signal; the % refers to the signal ratio; further: potency means the concentration at half of the fitted maximal effect
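Read-out is the ratio of GFP to DsRed2 object intensity, acquired by 488 nm laser-scanning cytometry on HeLa lamin A-EGFP minigene reporter cells. Compound incubation 48 hrs at 37 °C in Opti-MEM with 2% FBS; DMSO 0.5% final.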
PNC inhibitor: High Content Assay for Compounds that inhibit the Assembly of the Perinucleolar Compartment; PC3M PTB-GFP, PNC prevalence imaging, 16 h; stronger effect = lower value; activity change (PNC), negative = inhibition, % at 10 µM; actives 3.1% (n = 140,000);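 active means readout at or below -70, meaning at least 70% loss of cells showing the perinucleolar compartment, a nuclear body marking cancer cells; inconclusive means readout between -30 and a set limit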;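 further: plate controls were DMSO wells for no effect and camptothecin positive control wells for full effect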
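Read-out is percentage of cells bearing a perinucleolar compartment, from automated 20x imaging of fixed, Hoechst-stained PC3M PTB-GFP cells. Cells were seeded 4 h, then exposed 16 h to compound (23 nl of library stock) in duplicate plates.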
ALDH1A1 inh: qHTS Assay for Inhibitors of Aldehyde Dehydrogenase 1 (ALDH1A1); Purified ALDH1A1, NADH fluorescence, propionaldehyde substrate; Aldehyde dehydrogenase 1A1 (Homo sapiens), P00352; actives 7.3% (n = 220,000); Potency, µM (top dose mostly 75.3 µM), for inactives: top-dose activity, negative = inhibition, usual class: inhibitors; AID 1030, 2008;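 further: potency means the concentration at half of the fitted maximal effect; plate controls were no enzyme wells and a reference inhibitor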
Target sequence (P00352 whole entry, looked up): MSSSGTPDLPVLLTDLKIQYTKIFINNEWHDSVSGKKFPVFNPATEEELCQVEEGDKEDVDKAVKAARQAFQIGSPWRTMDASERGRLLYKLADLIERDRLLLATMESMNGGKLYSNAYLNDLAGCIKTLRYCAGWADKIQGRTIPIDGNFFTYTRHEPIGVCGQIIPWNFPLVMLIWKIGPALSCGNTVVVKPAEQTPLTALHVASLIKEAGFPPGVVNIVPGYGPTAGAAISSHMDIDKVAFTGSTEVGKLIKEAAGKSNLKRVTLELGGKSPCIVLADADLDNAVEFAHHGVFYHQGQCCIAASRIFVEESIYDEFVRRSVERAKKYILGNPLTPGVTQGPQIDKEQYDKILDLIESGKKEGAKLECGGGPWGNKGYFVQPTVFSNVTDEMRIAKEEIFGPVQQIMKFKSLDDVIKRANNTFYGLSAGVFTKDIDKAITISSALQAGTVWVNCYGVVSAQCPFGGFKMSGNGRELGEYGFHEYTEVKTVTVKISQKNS
* marks the source's active call; other numbers are inactive results; ? = inconclusive; nt = no result given; [ ] = dose if it differs, or a comment. Unless noted, the call rests on the fitted dose curve; in most records, active means well fitted inhibition curve with a large enough effect (not every such curve was filed as active); inconclusive means small, poorly fitted or top-dose-only effect, or another doubt; inactive means no such curve, though single readings can be large or run the other way. Unless noted, on the % scale 0 is the no-effect control and ±100 the full control effect.

SMILES	HPGD block	IMPase inh	Luc counter	LMNA splice mod	PNC inhibitor	ALDH1A1 inh
Fc1ccc(-c2nnc3sc(C4COc5ccccc5O4)nn23)cc1 (centres undefined)	28.2µM*	?	-2.3%	?	-27.1	0.9%
COc1ccccc1C(OC(=O)c1cccs1)C(=O)NCc1ccco1 (centres undefined)	-25.2%	4.8	-3.7%	-5.0%	?	25.1µM*
COc1nnnc2c1sc1nc(N3CCOCC3)c3c(c12)CC(C)(C)OC3	nt	-0.5	nt	4.0%	11.4	?
COc1cc(SC)ccc1C(=O)NCc1ccc(C)cc1	20µM*	-2.6	0.9%	-0.5%	89.1	?
COCCNC(=O)c1cc(-c2cccc(OC)c2)on1	25.1µM*	6.8	-7.8%	2.1%	?	8.1%
COc1ccccc1OCCn1cc(C#N)c2ccccc21	-7.8%	7.9	-1.2%	6.3%	-118.9*	-3.4%
Cc1cc(C(=O)CCl)c(C)n1-c1cccc([N+](=O)[O-])c1	nt	nt	2.3%	-12.0%[46 µM]	nt	0.316µM*
O=C(Nc1cccc(F)c1)N1CCCC2(CCN(S(=O)(=O)c3ccccc3)CC2)C1	-4.2%	nt	-3.4%	nt	nt	-12.8%
Cn1nnnc1SCC(=O)N1CCN(C(=O)c2ccco2)CC1	nt	nt	3.3%	-8.2%[9.22 µM]	nt	?
C[C@@H](C1=C(CCN(C)C)Cc2ccccc21)c1ccccn1	-13.6%	16.5	-1.1%	nt	nt	-3.5%
O=C(OCc1nnc(-c2ccccc2)o1)c1ccc(CO)cc1	nt	nt	0.7%	7.3%[46 µM]	nt	15.0%
O=C(O)Cc1sc(N/N=C\c2ccccc2)nc1-c1ccccc1	?	nt	-4.3%	?	31.0	1.12µM*
O=C(COC(=O)c1ccc(S(=O)(=O)N2CCCC2)cc1)Nc1ccc(N2CCOCC2)cc1	nt	nt	2.2%	nt	nt	-10.8%
Cc1ccc(OCCn2cc(C#N)c3ccccc32)cc1	-5.6%	1.1	0.3%	-7.8%	?	-9.6%
NCCCCCCNS(=O)(=O)c1cccc2ccccc12	-26.2%	-4.2	1.6%	nt	nt	12.6µM*
CCN(CC(=O)Nc1ccc2c(c1)OCCO2)S(=O)(=O)c1ccc(C)cc1	-15.1%	-6.3	17.9%	-12.4%	?	-2.2%
COc1ccc([N+](=O)[O-])cc1COc1cc(C)cc2oc(=O)cc(-c3ccccc3)c12	-22.6%	13.3	-0.5%	?	?	2µM*
O=C(Nc1cc(Cl)cc(Cl)c1)C(NCC1CCCO1)c1ccccc1 (centres undefined)	nt	4.8	nt	-14.3%	22.0	4.47µM*
O=C(Nc1ccc(NC(=O)c2ccco2)cc1)c1cnccn1	-21.3%	-2.2	-22.1%	9.0%	33.5	25.1µM*
Cc1ccc(NC(=O)Cn2cc(S(=O)(=O)N3CCCC3)c(S(=O)(=O)N3CCCC3)c2)c(C)c1	nt	nt	nt	13.7%[46 µM]	nt	nt
CC(C)c1nc2sc3c(=O)[nH]cnc3c2c2c1CCC2	?	nt	1.3%	-6.6%	-84.4*	?
COc1ccc(N(C)C(=O)c2cc3c(Cl)nc4ccccc4c3s2)cc1	15.8µM*	2.5	3.0%	?	?	-5.7%
Cc1cccc(-c2nnc(SCC(=O)N3c4ccccc4CCc4ccccc43)n2C)c1	-2.5%	nt	-1.6%	-14.7%	-4.1	11.2µM*
COc1ccccc1C1CC(c2cccs2)=Nc2ccccc2S1 (centres undefined)	-4.4%	5.7	16.5%	-15.4%	13.2	-3.4%
CO[C@H]1COC(=O)[C@@H](Cc2ccccc2)NC(=O)[C@@H](C)COC(=O)CCC[C@@H]1C	nt	nt	nt	nt	nt	6.1%[13.5 µM]
SMILES	HPGD block	IMPase inh	Luc counter	LMNA splice mod	PNC inhibitor	ALDH1A1 inh
O=C(NC(=S)Nc1ccccc1N1CCCC1)c1ccccc1[N+](=O)[O-]	0.4%	?	-1.2%	4.6%	-20.3	?
S=C(Nc1ccc2c(c1)OCO2)NC1CCN(Cc2ccccc2)CC1	-1.7%	5.8	-5.8%	6.8%	?	12.6µM*
COc1ccc(NC(=S)N(CCc2c(C)[nH]c3ccc(C)cc23)Cc2ccco2)cc1	-17.6%	nt	2.1%	?	-14.0	?
O=C(NC1CCN(Cc2ccccc2)C1)c1ccc(Cc2nc3ccccc3[nH]2)cc1 (centres undefined)	-4.9%	nt	-0.6%	nt	nt	2.8%
O=C(/C=C/c1ccccc1)CC(O)(c1ccccc1)C(F)(F)F (centres undefined)	-10.8%	14.4	-2.4%	?	-0.7	?
COC(=O)c1c(NC(=O)/C=C/C(=O)O)sc(C)c1-c1ccc(C)cc1	nt	nt	3.6%	18.3%[46 µM]	nt	?
Cc1ccc2c(c1)N[C@H](c1ccc(C(=O)O)cc1)c1cccn1-2	?	nt	-6.3%[7.66 µM]	nt	nt	?
NC(N)=Nc1nc(C2COc3ccccc3O2)cs1 (centres undefined)	-15.4%	11.8	1.5%	?	17.7	6.6%
C#CC1(O)CC(C)N(C)C(C)C1 (centres undefined)	-5.2%	0.2	-0.7%	-10.8%	-90.8*	?
COc1cccc(-n2c(SCC(=O)N3c4ccccc4CC3C)nnc2-c2ccco2)c1 (centres undefined)	-29.9%	-1.6	-0.5%	-0.6%	-5.6	25.1µM*
CC(C)c1cc(-c2n[nH]c(=S)n2Cc2ccccc2)cs1	?	-7.3	-4.2%	-0.1%	70.9	2µM*
COc1ccccc1-n1c(=O)c2c3c(sc2n(Cc2ccccc2F)c1=O)CN(C(C)=O)CC3	nt	nt	nt	-22.9%[46 µM]	nt	nt
Nc1nc2ccc([N+](=O)[O-])cc2s1	-14.4%	nt	nt	nt	nt	?
CCOC(=O)c1c(NC(=O)CC)sc(C(C)=O)c1C	?	-15.5	2.4%	0.1%	-17.0	14.1µM*
Cc1cc(=O)n(Cc2c(F)cccc2Cl)c2c1c(C)nn2C	nt	nt	nt	-11.4%[46 µM]	nt	nt
O=c1c(-c2cccs2)nc2cnc(N3CCOCC3)nc2n1Cc1cccs1	nt	nt	nt	?	nt	-0.4%
Cc1ccc(C(=O)N2c3ccc(C)cc3C(C)(c3ccccc3)CC2(C)C)cc1 (centres undefined)	nt	4.4	nt	nt	nt	nt
Cc1nc(SCC(=O)O)c2oc3ccccc3c2n1	17.8µM*	2.8	-1.2%	-11.4%	-15.2	1.8%
CCN(CC)C(=O)CSc1nc2ncc(Cl)cc2[nH]1	12.6µM*	-7.6	-1.7%	13.1%	?	?
C=CCn1c(=O)/c(=C/c2ccc(C)o2)s/c1=C(/C#N)C(=O)c1ccccc1	-12.5%	2.5	-0.7%	-2.5%	2.6	0.708µM*
CSc1ccccc1NC(=O)c1ccc(Cl)s1	20µM*	2.8	-8.5%	-7.8%	7.8	?
CC1(C)Cc2c(sc(NC(=O)c3ccccc3)c2C(=O)O)CO1	nt	nt	-2.2%	nt	nt	22.4µM*
CCOC(=O)/C(=C\c1ccc(Cl)cc1)c1nc2sc(C)c(C)c2c(=O)[nH]1	22.4µM*	nt	-2.1%	?	-7.0	25.1µM*
